High-throughput results as filed in PubChem BioAssay.
GRIN3A LBD mod: modulates the human NR3A ligand-binding domain; NR3A LBD differential scanning fluorimetry, Tm shift; 0% = protein alone, 100% = glycine-bound protein; Tm shift relative to glycine control, % at 25 µM; 2.5% of 340,000 active;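 active = melting temperature shift of at least 10% of the positive control shift, at one fixed dose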
rCAG binder-1: r(CAG) repeat RNA binding | TO-PRO-1 dye displacement fluorescence | inhibition, % at 3 µM | 1.3% of 370,000 active | AID 651821;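 active = inhibition above the plate cutoff, the mean of all test compounds on that plate plus 3 SD, cut at about 35% in these data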;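 note: higher means more dye released from RNA so lower well fluorescence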
MPTP inh: blocks calcium-induced mitochondrial swelling; isolated mouse mitochondria, Ca2+ swelling absorbance, 30 min; inhibition, % at 10 µM; 1.4% of 360,000 active; AID 602449;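 active = inhibition of 50% or more, scaled per plate between neutral and stimulator controls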
FAS TE block: blocks the thioesterase domain of human fatty acid synthase | P49327 | recombinant FAS-TE, OMFH fluorogenic substrate, fluorescence endpoint | inhibition, % at 15 µM | 0.67% of 360,000 active | AID 602261;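 active = compounds whose normalised, plate-corrected inhibition of enzyme fluorescence in the single-dose primary screen is 50% or more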
Target sequence (P49327 whole entry, looked up, the tested form may be a part): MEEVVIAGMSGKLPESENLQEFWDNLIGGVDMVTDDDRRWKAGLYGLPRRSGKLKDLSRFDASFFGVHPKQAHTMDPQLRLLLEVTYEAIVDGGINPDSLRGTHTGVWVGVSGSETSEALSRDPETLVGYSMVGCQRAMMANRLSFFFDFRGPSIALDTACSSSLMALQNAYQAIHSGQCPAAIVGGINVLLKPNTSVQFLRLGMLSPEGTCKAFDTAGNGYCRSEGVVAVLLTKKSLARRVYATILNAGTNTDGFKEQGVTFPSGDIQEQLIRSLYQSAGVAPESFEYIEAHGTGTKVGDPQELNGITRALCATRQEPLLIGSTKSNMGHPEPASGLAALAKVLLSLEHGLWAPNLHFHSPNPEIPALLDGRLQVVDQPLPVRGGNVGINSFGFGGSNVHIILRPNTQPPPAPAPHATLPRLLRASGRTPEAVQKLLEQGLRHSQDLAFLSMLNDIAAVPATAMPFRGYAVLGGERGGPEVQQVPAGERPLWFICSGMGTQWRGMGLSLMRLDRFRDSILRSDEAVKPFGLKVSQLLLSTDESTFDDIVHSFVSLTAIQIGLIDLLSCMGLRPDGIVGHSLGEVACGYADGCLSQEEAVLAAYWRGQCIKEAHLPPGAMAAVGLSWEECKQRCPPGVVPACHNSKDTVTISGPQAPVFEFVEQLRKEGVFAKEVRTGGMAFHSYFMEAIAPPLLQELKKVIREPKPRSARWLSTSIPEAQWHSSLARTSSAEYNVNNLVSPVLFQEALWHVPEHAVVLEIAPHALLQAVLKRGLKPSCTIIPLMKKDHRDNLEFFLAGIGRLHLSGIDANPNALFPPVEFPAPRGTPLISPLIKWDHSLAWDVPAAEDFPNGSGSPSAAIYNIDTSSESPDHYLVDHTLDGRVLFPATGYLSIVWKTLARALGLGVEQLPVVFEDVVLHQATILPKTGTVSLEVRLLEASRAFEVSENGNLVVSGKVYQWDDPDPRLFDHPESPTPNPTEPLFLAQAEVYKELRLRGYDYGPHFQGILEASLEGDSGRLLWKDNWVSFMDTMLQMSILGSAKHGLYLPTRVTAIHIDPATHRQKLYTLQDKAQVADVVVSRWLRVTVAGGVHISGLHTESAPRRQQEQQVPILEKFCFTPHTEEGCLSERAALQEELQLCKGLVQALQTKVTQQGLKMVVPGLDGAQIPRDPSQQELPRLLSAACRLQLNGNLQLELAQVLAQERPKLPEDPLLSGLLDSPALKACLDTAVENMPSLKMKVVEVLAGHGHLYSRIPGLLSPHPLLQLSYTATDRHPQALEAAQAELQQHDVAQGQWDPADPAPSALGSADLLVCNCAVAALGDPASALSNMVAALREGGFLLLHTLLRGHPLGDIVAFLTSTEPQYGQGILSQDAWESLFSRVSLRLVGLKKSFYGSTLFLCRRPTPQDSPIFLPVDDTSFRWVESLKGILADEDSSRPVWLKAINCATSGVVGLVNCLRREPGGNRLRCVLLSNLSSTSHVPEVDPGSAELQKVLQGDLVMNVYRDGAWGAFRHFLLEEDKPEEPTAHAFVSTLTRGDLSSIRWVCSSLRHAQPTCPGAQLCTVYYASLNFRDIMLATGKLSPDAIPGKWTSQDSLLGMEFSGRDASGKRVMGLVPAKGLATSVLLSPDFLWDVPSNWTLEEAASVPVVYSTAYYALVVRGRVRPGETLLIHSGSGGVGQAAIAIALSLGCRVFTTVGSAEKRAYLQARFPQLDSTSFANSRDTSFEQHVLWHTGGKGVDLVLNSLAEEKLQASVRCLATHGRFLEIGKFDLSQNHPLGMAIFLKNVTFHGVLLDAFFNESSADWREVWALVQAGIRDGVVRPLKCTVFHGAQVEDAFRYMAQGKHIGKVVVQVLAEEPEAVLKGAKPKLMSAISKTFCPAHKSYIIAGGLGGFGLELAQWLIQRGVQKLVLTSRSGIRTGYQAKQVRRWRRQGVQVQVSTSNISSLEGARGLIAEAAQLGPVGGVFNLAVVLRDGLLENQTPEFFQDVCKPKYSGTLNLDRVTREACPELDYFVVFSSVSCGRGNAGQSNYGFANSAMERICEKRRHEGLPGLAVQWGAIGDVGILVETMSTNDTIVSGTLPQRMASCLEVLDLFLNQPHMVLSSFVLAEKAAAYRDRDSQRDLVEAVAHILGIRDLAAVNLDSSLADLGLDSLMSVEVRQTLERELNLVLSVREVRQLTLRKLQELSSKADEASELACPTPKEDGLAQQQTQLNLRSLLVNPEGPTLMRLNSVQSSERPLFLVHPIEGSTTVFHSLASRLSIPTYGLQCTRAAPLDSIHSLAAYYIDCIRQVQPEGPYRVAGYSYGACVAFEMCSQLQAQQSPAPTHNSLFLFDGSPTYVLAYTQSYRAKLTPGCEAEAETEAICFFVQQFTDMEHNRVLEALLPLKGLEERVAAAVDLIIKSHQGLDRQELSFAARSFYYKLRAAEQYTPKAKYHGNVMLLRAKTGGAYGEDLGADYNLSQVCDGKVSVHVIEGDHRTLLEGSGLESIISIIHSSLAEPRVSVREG
Myeloid diff 2: promotes myeloid progenitor differentiation; ER-HoxA9 myeloid progenitors, lysozyme-GFP differentiation, flow cytometry; 1% of 360,000 active; calls only at 10 µM;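 active = normalized GFP-positive differentiation at or above the plate's own cutoff, the solvent-only control mean plus 3 SD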;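 note: cells exposed to compound for four days before flow analysis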
rCAG binder conf: r(CAG) RNA repeat binding, confirmation | shares compounds with rCAG binder-1 | TO-PRO-1 dye displacement fluorescence | inhibition, % at 3 µM | 70% of 4,300 active;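 active = inhibition above a per-plate cutoff, the mean inhibition of sample wells plus 3 SD, cut at about 35% in these data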;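 note: loss of TO-PRO-1 fluorescence as compound displaces dye from 1x1 AA loop RNA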
DNA CAG counter: DNA CAG dye complex inhibition counter-screen; shares compounds with rCAG binder-1; d(CAG) DNA oligo TO-PRO-1 dye displacement, fluorescence; inhibition, % at 3 µM; 94% of 4,300 active;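 active = inhibition above its plate's cutoff, the mean test-well inhibition plus 3 SD, cut at about 4.8% in these data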;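 note: hits displace the dye from DNA and so lower well fluorescence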
DNA CAG DR: disrupts DNA CAG TO-PRO-1 complex in dose response; shares compounds with rCAG binder-1; DNA CAG/GTC duplex TO-PRO-1 dye displacement fluorescence; IC50, µM; 20% of 250 active; AID 686960; in the data active = IC50 below about 10 µM
dCAG TOPRO ctr: inhibits DNA CAG/GTC TO-PRO-1 complex, rCAG binder counter-screen | IC50, µM | 80% of 30 active | shares compounds with rCAG binder-1 | d(CAG) DNA duplex TO-PRO-1 dye displacement, fluorescence
rCAG binder-2: binds r(CAG) RNA repeats in late stage dose response; shares compounds with rCAG binder-1; r(CAG) RNA TO-PRO-1 dye displacement, fluorescence; IC50, µM; 100% of 30 active
Each line names hits and unclear results; the compound was inactive in the other large screens (follow-up assays come after a bar, where shown). Rows were chosen to be rich in hits. Some 5.7% of all compounds tested hit in one or more screens of this group. Unless noted, the rule behind the calls is not given here.

CCc1nnc(NS(=O)(=O)c2ccc(NC(=S)NC(=O)c3ccccc3)cc2)s1	rCAG binder-1 65 | rCAG binder conf 51 | DNA CAG counter 18
COc1ccc(C(=O)Nc2cccc(/C=C(\CCC(=O)O)c3nc4ccccc4s3)c2)cc1	rCAG binder-1 62.4 | rCAG binder conf 75.9 | DNA CAG counter 38.4
Cc1csc(SCC(=O)Nc2ccccn2)n1	none
O=S1(=O)c2ccc(N3CCN(Cc4ccccc4F)CC3)cc2Oc2ccccc2CN1Cc1cn(Cc2cccc(C(F)(F)F)c2)nn1	none (no result: GRIN3A LBD mod, MPTP inh, FAS TE block, Myeloid diff 2)
CC(C)[C@@H](C)/C=C/[C@@H](C)[C@H]1CC[C@@H]2[C@]1(C)CCC1[C@]23C=C[C@]2(C[C@@H](O)CC[C@]12C)N(c1ncc(C(F)(F)F)cc1Cl)O3 (some centres not stated)	none (no result: GRIN3A LBD mod, MPTP inh, FAS TE block, Myeloid diff 2)
CC(/C=C1\SC(=S)N(NC(=O)c2ccncc2)C1=O)=C\c1ccccc1	GRIN3A LBD mod 20, rCAG binder-1 42 | rCAG binder conf inactive | DNA CAG counter 9.3
Cc1ccc(NC(=S)N(Cc2ccc(Cl)cc2)Cc2ccc(C(=O)O)cc2)cc1Cl	rCAG binder-1 76 | rCAG binder conf 69 | DNA CAG counter 28 | DNA CAG DR inactive
CC(C)CCN(C)C1CCN(C(=O)NCc2ccccc2)CC1	none (no result: GRIN3A LBD mod, MPTP inh, FAS TE block, Myeloid diff 2)
O=C(O)Cc1ccc(N=Nc2c(O)c(C(=O)O)cc3ccccc23)cc1	rCAG binder-1 87.0 | rCAG binder conf 58.1 | DNA CAG counter 23.3
CC1(C)CC(=O)C=C(Nc2ccccc2NC(=O)c2cc(F)ccc2F)C1	none (no result: GRIN3A LBD mod, MPTP inh, FAS TE block, Myeloid diff 2)
Cc1onc(-c2ccc(Cl)cc2)c1-c1ccn(S(=O)(=O)c2cccc(Cl)c2)n1	none (no result: GRIN3A LBD mod, MPTP inh, FAS TE block, Myeloid diff 2)
O=C(CSc1nnc(-c2ccccn2)n1-c1ccc(Cl)cc1)Nc1ccc(S(=O)(=O)Nc2nccs2)cc1	rCAG binder-1 73.6 (no result: GRIN3A LBD mod, MPTP inh, FAS TE block, Myeloid diff 2) | rCAG binder conf 75.4 | DNA CAG counter 39.2
Cc1ccc(-n2c(=S)sc3c(=O)n(-c4ccc(F)cc4)c(SCC(=O)O)nc32)cc1C	rCAG binder-1 35.5 | rCAG binder conf inactive | DNA CAG counter 6.4
COc1cc(/C=C2\S/C(=N/S(=O)(=O)c3ccccc3)NC2=O)c([N+](=O)[O-])cc1OC	rCAG binder-1 77.4 | rCAG binder conf 73.1 | DNA CAG counter 32.9 | DNA CAG DR 6.59
Cc1ccc(S(=O)(=O)Nc2nc(C)c(C(=O)NN)s2)cc1	rCAG binder-1 58.5 | rCAG binder conf inactive | DNA CAG counter inactive
Cc1cc(OCC(=O)NNC(=S)NC(=O)c2ccc(Br)o2)ccc1Cl	rCAG binder-1 45 | rCAG binder conf 69 | DNA CAG counter 22 | DNA CAG DR inactive
COc1cc2c(cc1OC)C(c1cc(Br)c(OC)c(OC)c1)CC(=O)N2 (configuration not stated)	none
Cn1ncc(Cl)c1C(=O)N1CCN(c2ccc(Cl)c(Cl)c2)CC1	none
COc1ccc(C)cc1NC(=O)C1CCCCC1C(=O)O (configuration not stated)	none
COc1cccc(-c2sc3ccc(OC)cc3c2-c2ccc(O)cc2)c1	none
NC(=O)NN=C1CCC(O)CC1CC(=O)O (configuration not stated)	none (no result: GRIN3A LBD mod, MPTP inh, FAS TE block, Myeloid diff 2)
O=c1[nH]c(=S)[nH]c2c1C(c1ccc(Br)cc1)c1c([nH]c(=S)[nH]c1=O)O2	rCAG binder-1 86.7 | rCAG binder conf 83.7 | DNA CAG counter 47.5
S=c1[nH]nc(-c2cc(-c3ccccc3)n[nH]2)n1N=Cc1c[nH]c2ccccc12	rCAG binder-1 78.4 (no result: GRIN3A LBD mod, MPTP inh, FAS TE block, Myeloid diff 2) | rCAG binder conf 65.7 | DNA CAG counter 22.8
Cc1cc(C=C2C(=O)c3ccccc3C2=O)c(C)n1-c1ccccc1	none
Cc1c(Nc2nc3ccccc3nc2NS(=O)(=O)c2cccc(Cl)c2)c(=O)n(-c2ccccc2)n1C	rCAG binder-1 52 | rCAG binder conf 48 | DNA CAG counter 15
O=C(O)CC(NC(=O)c1sc2ccccc2c1Cl)c1ccc(OC2CCCC2)cc1 (configuration not stated)	rCAG binder-1 58.5 | rCAG binder conf 72.8 | DNA CAG counter 25.1 | DNA CAG DR inactive
CCOC(=O)C1Nc2ccc(OC(F)(F)F)cc2C2C=CCC12 (configuration not stated)	rCAG binder-1 40 | rCAG binder conf inactive | DNA CAG counter 6.1
C=CCOC(=O)N[C@@H](c1coc2ccccc2c1=O)[C@@H](C)/C=C/CC(=O)OC	none (no result: GRIN3A LBD mod, MPTP inh, FAS TE block, Myeloid diff 2)
C=C[C@]1(C)C=C2C(=O)[C@@]3(O)OC(=O)[C@@]4(CCCC(C)(C)[C@H]34)[C@@]2(O)CC1	Myeloid diff 2 inconclusive (no result: GRIN3A LBD mod)
C#CCNC(=O)C[C@H]1C(=O)N(Cc2ccc(OC)cc2)C2=CCCC[C@@]21C(=O)OCC	none (no result: GRIN3A LBD mod, MPTP inh, FAS TE block, Myeloid diff 2)
Cc1nn(-c2ccccc2)c2nc(-c3ccco3)cc(C(=O)O)c12	rCAG binder-1 54.0 | rCAG binder conf 71.0 | DNA CAG counter 26.6 | DNA CAG DR 4.28 | dCAG TOPRO ctr 6.08 | rCAG binder-2 2.51
CC(C)(C)c1ccc(CC(=O)N2CCC2(C)C(=O)NS(=O)(=O)c2cccc(OC(F)F)c2)cc1 (configuration not stated)	rCAG binder-1 52 (no result: GRIN3A LBD mod) | rCAG binder conf 41 | DNA CAG counter 9.7
Cc1ccc(CSc2nnc(SCC(=O)N/N=C/c3ccc(C(=O)O)cc3)s2)cc1	rCAG binder-1 43.4 | rCAG binder conf 41.3 | DNA CAG counter 10.6
CCCOc1ccc(C(=O)Nc2cccnc2)cc1	none
CCN(C(=O)COC(=O)c1c(C)nn(-c2ccccc2)c1C)C1CCS(=O)(=O)C1 (configuration not stated)	none
COc1cc(OC)cc(C(=O)NCC(=O)N2CC=C(c3ccccc3)CC2)c1	Myeloid diff 2 inconclusive
Cc1cc(C)c(NC(=O)/C=C\C(=O)O)c([N+](=O)[O-])c1	none
Cc1noc(NS(=O)(=O)c2ccc(NC(=O)COc3ccc(Cl)cc3Cl)cc2)c1C	rCAG binder-1 77 | rCAG binder conf 70 | DNA CAG counter 22 | DNA CAG DR inactive | dCAG TOPRO ctr 3.6 | rCAG binder-2 1.3
O=C(NN1C(=O)/C(=C/C=C/c2ccco2)SC1=S)c1ccccc1O	rCAG binder-1 94 | rCAG binder conf 93 | DNA CAG counter 77
CC1=C(C)CC(C(=O)Nc2nc(-c3ccc(C)cc3C)c(C)s2)C(C(=O)O)C1 (configuration not stated)	rCAG binder-1 54.2 | rCAG binder conf 55.5 | DNA CAG counter 23.4 | DNA CAG DR inactive
C=CCn1cc(/C=N\NC(=O)c2cc3c(ccc4ccccc43)o2)c2ccccc21	none
Nc1nc2c(ncn2[C@@H]2O[C@H](C(=O)N[C@H](Cc3ccccc3)C(=O)NCCCc3ccccc3)[C@@H](O)[C@H]2O)c(=O)[nH]1	none (no result: GRIN3A LBD mod, MPTP inh, FAS TE block, Myeloid diff 2)
C=C(C)COc1ccc(-c2[nH]ncc2Oc2cccc(OC)c2)c(O)c1	none
O=C(O)c1ccc(Nc2nc(-c3ccccc3)nc3ccccc23)cc1	rCAG binder-1 36.6 | rCAG binder conf inactive | DNA CAG counter 5.5
COC(=O)[C@H](CC(C)C)N1Cc2nnn(Cc3ccc(C)cc3)c2-c2cc(F)ccc2S1(=O)=O	none (no result: GRIN3A LBD mod, MPTP inh, FAS TE block, Myeloid diff 2)
Cc1ccc2[nH]c(C)c(/C=N/Nc3nc4ccccc4s3)c2c1	GRIN3A LBD mod 24, rCAG binder-1 65 | rCAG binder conf 47 | DNA CAG counter 26
